# According to publication PMC4336329 (PLoS ONE, 2015):
# The whole screen tested about 310,000 compounds, of which about 2,200 (0.71%) showed an effect of 50% or more. Effects have a minus sign here. This excerpt belongs to a sample that is enriched for strong results.
# Molecular target: human ether-à-go-go-related gene (hERG) potassium channel (human, UniProt Q12809)
# Assay: primary screen, population patch clamp on CHO cells stably expressing hERG; higher = less effect of the substance
# Chain of human ether-à-go-go-related gene (hERG) potassium channel (Q12809 whole entry, looked up): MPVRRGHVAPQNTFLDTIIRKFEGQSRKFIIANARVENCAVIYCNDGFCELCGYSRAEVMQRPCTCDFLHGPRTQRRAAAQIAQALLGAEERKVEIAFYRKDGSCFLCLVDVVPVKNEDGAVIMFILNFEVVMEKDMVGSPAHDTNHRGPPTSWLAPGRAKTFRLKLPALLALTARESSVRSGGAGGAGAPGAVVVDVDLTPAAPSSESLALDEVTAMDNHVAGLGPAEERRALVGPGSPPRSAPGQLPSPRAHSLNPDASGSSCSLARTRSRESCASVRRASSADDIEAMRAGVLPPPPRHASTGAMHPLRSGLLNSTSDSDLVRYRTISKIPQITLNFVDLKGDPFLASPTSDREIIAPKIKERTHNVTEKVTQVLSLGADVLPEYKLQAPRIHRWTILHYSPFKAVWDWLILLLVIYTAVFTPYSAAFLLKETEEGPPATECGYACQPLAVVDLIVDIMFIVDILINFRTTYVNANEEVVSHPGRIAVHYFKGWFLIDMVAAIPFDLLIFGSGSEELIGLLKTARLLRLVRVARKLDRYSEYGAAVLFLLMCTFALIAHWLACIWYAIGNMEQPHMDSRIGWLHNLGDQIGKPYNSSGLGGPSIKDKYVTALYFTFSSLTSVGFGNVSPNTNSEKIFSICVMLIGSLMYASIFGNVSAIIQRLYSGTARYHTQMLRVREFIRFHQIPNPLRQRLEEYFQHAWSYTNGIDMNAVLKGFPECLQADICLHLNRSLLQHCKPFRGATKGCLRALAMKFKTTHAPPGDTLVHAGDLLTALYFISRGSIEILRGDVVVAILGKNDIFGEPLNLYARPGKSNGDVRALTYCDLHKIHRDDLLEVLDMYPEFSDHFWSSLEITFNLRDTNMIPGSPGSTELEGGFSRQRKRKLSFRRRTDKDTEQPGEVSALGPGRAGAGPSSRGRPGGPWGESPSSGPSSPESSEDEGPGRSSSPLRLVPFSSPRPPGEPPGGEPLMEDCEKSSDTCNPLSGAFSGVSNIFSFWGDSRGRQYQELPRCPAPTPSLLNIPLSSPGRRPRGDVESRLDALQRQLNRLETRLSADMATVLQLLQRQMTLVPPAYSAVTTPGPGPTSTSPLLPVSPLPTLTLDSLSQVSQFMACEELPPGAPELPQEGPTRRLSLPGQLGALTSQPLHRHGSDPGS
row,Structure (SMILES),"hERG current change (%, negative = inhibition) at 1uM [%]"
1,Cn1c(=O)c2c(ncn2CC(=O)N2CCN(c3ccc([N+](=O)[O-])cc3)CC2)n(C)c1=O,-69.6
2,O=[N+]([O-])c1ccc(N2CCN(C(=S)Nc3ccc(F)cc3)CC2)cc1,-23.8
3,CCN1CCN(c2ccc(S(=O)(=O)N3CCOCC3)cc2NC(=O)/C=C/c2ccc([N+](=O)[O-])cc2)CC1,-50.5
4,O=C(CCCN1C(=O)/C(=C/c2ccccc2Cl)SC1=S)Nc1ccccn1,4.44
5,CCOC(=O)C[n+]1c(C)csc1C.[Br-],9.26
6,O=C(COC(=O)c1ncc(Cl)c(Cl)c1Cl)NC1CCS(=O)(=O)C1 (centres unmarked),-1.03
7,O=C(NCCCN1CCCC1)c1ccc(CSCc2cccc(Cl)c2)o1,-30.4
8,CNC(=S)N1CCN(c2cccc(OC)c2)CC1,7.07
9,COc1ccc(C(=O)ON=C2CCN(c3ccc([N+](=O)[O-])cc3)CC2)cc1,-57.7
10,CC(=O)Oc1ccc(-c2cccc(C(=O)NCCO)c2)cc1,16.3
11,O=C(c1ccc(Cl)s1)N1CCCC(N2CCN(c3ccc(F)cc3)CC2)C1 (centres unmarked),-63.2
12,Cc1ccc(S(=O)(=O)N(CCC#N)CCN2CCCC2)cc1,2.4
13,Cc1ccc(C2=NN(CC(=O)O)C(=O)CC2)cc1,-9.99
14,O=C(Oc1ccc(N(C(=O)c2ccncc2)S(=O)(=O)c2cccs2)cc1)c1ccncc1,11.4
15,Cc1cc(NC(=O)c2cc(-c3ccccc3)on2)n(-c2ccccc2)n1,7.88
16,Cc1cc(=O)[nH]c(N/N=C/c2c(C)nn(-c3ccc(F)cc3)c2Cl)n1,-3.02
17,CCC1CCCN1Cn1cnc2c([nH]c3ccc(C)cc32)c1=O (centres unmarked),-54.9
18,CCC(=O)N1CCN(c2ccccc2NC(=O)c2ccc([N+](=O)[O-])o2)CC1,-60.5
19,Cc1ccc(CN2CCN(Cc3cccc4c3OCO4)CC2CCO)cc1 (centres unmarked),-16.1
20,CC1CCCCN1CCNC(=O)CC1Oc2ccccc2NC1=O (centres unmarked),5.21
21,CCCNc1c(NS(=O)(=O)c2ccc(C(C)(C)C)cc2)c(=O)oc2ccccc12,9.75
22,CCOC(=O)C1=C(C)NC(=S)N(C(C)=O)C1c1ccc(Cl)cc1 (centres unmarked),9.38
23,COc1ccc(CCNC(=O)Cc2cccs2)cc1,16.8

row,Structure (SMILES),"hERG current change (%, negative = inhibition) at 1uM [%]"
1,COc1ccccc1CNn1c(-c2cccc(C)c2)nc2ccccc2c1=O,5.72
2,O=C(NCc1ccco1)c1c2c(nc3ccccc13)CCC2,3.32
3,CC(C)CNS(=O)(=O)c1ccc(CCC(=O)N2CCN(c3ccccc3)CC2)cc1,-61.5
4,CCOC(=O)c1[nH]c2ccc(OCC)cc2c1NC(=O)CN1CCN(c2ccccc2)CC1,15.9
5,CCOC(=O)c1c2ccc(OCC(=O)NN)cc2n2ccccc12,13.3
6,O=C(CCCc1ccccc1)N1CCN(c2ccc([N+](=O)[O-])cc2)CC1,-48.2
7,O=C(COc1ncnc2cc([N+](=O)[O-])ccc12)N(CCc1ccccc1)Cc1ccccc1,18.9
8,Cc1ccc(S(=O)(=O)N(CC(=O)NCc2ccncc2)Cc2ccccc2F)cc1,-53.2
9,O=C(c1cccc(C(F)(F)F)c1)C1CCCN(Cc2cccn2-c2ncccn2)C1 (centres unmarked),-105
10,C[C@@H](C(=O)OCC(=O)NCCc1ccc(S(N)(=O)=O)cc1)N1C(=O)C2CCCCC2C1=O (some centres unmarked),12
11,O=C(CSc1ccc2nnc(-c3ccncc3)n2n1)NCc1ccco1,-7.28
12,CCN(C(=O)CSc1nc(N)cc(N)n1)C1CCS(=O)(=O)C1 (centres unmarked),7.31
13,NC(=O)c1ccccc1NC(=O)CN1CCN(Cc2ccc(Cl)cc2Cl)CC1,-75.8
14,COCCN1C(=O)N[C@H](c2cccc(C(F)(F)F)c2)C(C(=O)OC)=C1C,5.44
15,CC(=O)OC1CC[C@]2(C#N)[C@H]3CC[C@]4(C)[C@H](C5C=CC(=O)O5)CCC4(O)C3CCC2(O)C1 (some centres unmarked),12.9
16,CCCCCn1c(CN2CCN(Cc3ccccc3)CC2)nc2c1c(=O)n(C)c(=O)n2C,-57.9
17,COCCn1c(C)cc(C(=O)CSc2nncn2-c2ccccc2)c1C,8.85
18,CCOC(=O)C(C(=O)OCC)C(Nc1cccc(Br)c1)c1ccccc1 (centres unmarked),14.1
19,CCOC(=O)C(CC)Sc1nc2c(c(=O)[nH]c(=O)n2C)n1C/C=C(/C)Cl (centres unmarked),-56.9
20,Cc1nc2cc(NCc3nc4ccccc4n3Cc3ccccc3)ccc2n1C,-61.7
21,CC(=O)c1ccc2c(c1)OCCOCCOCCOCCO2,-3.2
22,CCN(CC)CCNc1ncnc2c1[nH]c1ccc(OC)cc12,-42.6
23,Cc1ccc(S(=O)(=O)N2CCN(C(=O)CSc3ncc(C(F)(F)F)cc3Cl)CC2)cc1,11.1

row,Structure (SMILES),"hERG current change (%, negative = inhibition) at 1uM [%]"
1,Cc1nnsc1C(=O)Nc1ccc(S(=O)(=O)N2CCCC(C)C2)cc1 (centres unmarked),15.2
2,Cc1ccccc1N1CCN(S(=O)(=O)c2ccccc2)CC1,5.62
3,O=C(CSc1nc2c(sc3ccccc32)c(=O)n1CCCN1CCCC1)NCC1CCCO1 (centres unmarked),-19.8
4,CN1C(=O)/C(=C\c2cc(Br)cs2)c2ccccc21,12.7
5,O=C(COC(=O)CCN1C(=O)c2ccccc2C1=O)Nc1ccccc1[N+](=O)[O-],16.6
6,O=C(CN1CCN(CC(=O)Nc2cccc(F)c2)CC1)Nc1ccc(-c2ccccc2)cc1,13.6
7,N#CC(C#N)=Cc1ccc(N2CCCC2)cc1,5.75
8,CCOC(=O)C1(CCOc2ccccc2)CCN(Cc2cc(OC)c(O)cc2Cl)CC1,7.21
9,CCOC(=O)C1(CCCc2ccccc2)CCN(Cc2ccn[nH]2)CC1,-27.8
10,COC(=O)CNC(=O)CN1c2cccc3cccc(c23)S1(=O)=O,-12.4
11,CCN1CCN(c2cc(C)c3cc(NC(=S)N(CC)CC)ccc3n2)CC1,-8.83
12,CCOC(=O)C1(Cc2ccc(Cl)cc2)CCN(Cc2cn(CC)nc2C)CC1,-28.5
13,COc1ccc(CNC(=O)C2(CC3CC(c4ccccc4)=NO3)CCN(C(=O)C3CCCC3)CC2)cc1 (centres unmarked),-67.1
14,Cc1ccccc1NC(=O)c1cccc2c1C(=O)N(C1CCCCC1)C2,15
15,C=CCn1cc(CN2CCC(C(=O)Nc3cccc(-c4cccc(Cl)c4)c3)CC2)c(C)n1,-30
16,CC(C)c1ccccc1OS(N)(=O)=O,4.02
17,COc1ccc(OC)c(NC(=O)C2CCCN(S(=O)(=O)c3ccc(-n4cnnn4)cc3)C2)c1 (centres unmarked),5.12
18,CCC(=O)Nc1ccc2oc(-c3ccccc3Br)nc2c1,9.07
19,O=C(c1ccc([N+](=O)[O-])cc1)N1CCN(c2ncc(Br)cn2)CC1,-11.3
20,CCOC(=O)/C(N=Nc1sc(C(=O)OC)c(C)c1C(=O)OCC)=C(\O)CCl,14.4
21,C=CCNc1nc(C(=O)OCC(=O)Nc2cc(S(C)(=O)=O)ccc2Cl)cs1,4.15
22,Cc1ccc(C(=O)N/C(=C\c2ccc(-c3cccc([N+](=O)[O-])c3)o2)C(=O)NCCCN(C)C)cc1,-27.5
23,Cc1ccc(S(=O)(=O)N2CCN(c3ccccc3)CC2)cc1C(N)=O,-52

row,Structure (SMILES),"hERG current change (%, negative = inhibition) at 1uM [%]"
1,COc1ccc(OCC(O)CN2CCNCC2)cc1.Cl (centres unmarked),14.6
2,COCCCn1c(=N)c(C(=O)NC2CCCCC2)cc2c(=O)n3ccccc3nc21,-81.6
3,CCN(CC)S(=O)(=O)c1cc(C(=O)Nc2cccnc2)ccc1Cl,-40.3
4,CC1=C(C)C(=O)N(c2ccccn2)C1=O,11.4
5,CCOc1ccc(NC(=O)CN(c2ccc(OC)cc2)S(C)(=O)=O)cc1,8.87
6,CCOC(=O)C1(CCOc2ccccc2)CCN(Cc2cccc(O)c2)CC1,-28.7
7,CCn1c(SCC(=O)Nc2ccccc2)nc2nc3c(cc2c1=O)COC(C)(C)C3,-12.4
8,CCOC(=O)C1(Cc2ccccc2)CCCN(Cc2ccc(OCC)c(CO)c2)C1 (centres unmarked),4.54
9,COc1ccc2c(c1)[nH]c1c(=O)n(CC3CCCO3)cnc12 (centres unmarked),14.6
10,CN1C(=O)/C(=N/OC(=O)c2ccccc2)c2ccccc21,-4.57
11,O=C(Nc1ccncc1)c1ccc(F)cc1,7.66
12,O=C(CCCN1CCC(C(=O)c2ccc(F)cc2)CC1)c1ccc(F)cc1,-86.2
13,CCCN1CCC(N(CCc2ccccc2)Cc2ccccc2)CC1,-73.2
14,COc1ccc(/C=C(\NC(=O)c2ccc(C)cc2)C(=O)NCCN2CCOCC2)cc1,-33.3
15,Cc1cc(C)nc(-n2nc(C)cc2NC(=O)CN2CCc3ccccc3C2)n1,-26.4
16,COc1ccc(-n2c(-c3cccc(C)c3[N+](=O)[O-])n[nH]c2=S)cc1,7.34
17,CCN(CC(=O)NCc1ccc(F)cc1)C(=O)Cc1ccc(OC)cc1,-37.8
18,Cl.c1ccc(CNc2nc(N3CCN(Cc4ccccc4)CC3)nc3ccccc23)cc1,10.4
19,COCCN1CC(=O)N2C(c3cccc(C)c3)c3[nH]c4ccccc4c3C[C@H]2C1=O (some centres unmarked),1.07
20,O=C(CNC(=O)c1ccccc1O)N/N=C/c1ccccn1,4.2
